Screen size: about 360,000 compounds; about 80 (0.02%) were called active.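 Rule for the calls: active = activation above the run cutoff, the mean activation of all test compounds plus 3 SD (cut at about 40% in these data); inactive = the rest.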 The sample as a whole holds a higher share of actives than the screen did.
Test: nonselective calcium activators in parental CHO-K1 cells, primary screen, counter-screen for M1 PAM project, cell-based, Fluo-8 calcium fluorescence, full deck, 1536-well (AID 602247);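 note: peak over basal fluorescence ratio in a 140 s read after ATP addition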
Settings: parental CHO-K1, ATP EC20, Fluo-8 calcium fluorescence; at 3 µM; stronger effect = higher value; 0% at ATP EC20, 100% at ATP max

| Structure (SMILES) | activation |
| --- | --- |
| CCOc1cc(/C=N/NC(=O)c2c(C)nc3ccc(Cl)cn23)ccc1O | -3.92% (inactive) |
| OC1CCCN(c2ncnc3c2nnn3Cc2c(F)cccc2Cl)C1 (stereo unspecified) | 20.4% (inactive) |
| O=C(NNS(=O)(=O)c1ccc([N+](=O)[O-])cc1)C1CCCCC1 | -9.25% (inactive) |
| CCC1CCCCN1C(=S)Nc1ccc(SC(F)F)cc1 (stereo unspecified) | 3.06% (inactive) |
| CN(C)/C(CN1CCCCC1)=C1\N=C(c2ccccc2)OC1=O | 19.8% (inactive) |
| O[C@@H]1C[C@H](c2ccccc2)N(Cc2cccs2)C[C@H]1n1cc(C2CC2)nn1 | 31.2% (inactive) |
| Cc1ccc(SCCN2C(=O)NC(C)(C)C2=O)cc1 | 11.2% (inactive) |
| CCCN1CNC(=S)N(CCc2ccccc2)C1 | -4.97% (inactive) |
| O=C(CSc1nnc(-c2cccs2)n1Cc1ccco1)c1ccc2c(c1)OCO2 | 22.8% (inactive) |
| COc1ccccc1NC(=O)C(CC(=O)O)Cc1cc(C)cc(C)c1 (stereo unspecified) | 22.4% (inactive) |
| NC(=O)c1ncn([C@@H]2O[C@H](CN=C3NS(=O)(=O)c4ccccc43)[C@@H](O)[C@H]2O)n1 | 12.9% (inactive) |
| CC(CC(=O)N1CCN(S(=O)(=O)c2ccccc2)CC1)n1cncn1 (stereo unspecified) | 23.5% (inactive) |
| CCc1ccc(N2CC(C(=O)NC3=NCCS3)CC2=O)cc1 (stereo unspecified) | -0.63% (inactive) |
| CN1CCN(c2cc(=O)n(-c3ccc(Cl)cc3)c(=O)[nH]2)CC1 | 1.64% (inactive) |
| Nc1scc(-c2ccncc2)c1Cl | 13.6% (inactive) |
| CCCCN(C(=O)c1cccc(N2C(=O)c3ccccc3C2=O)c1)c1c(N)n(CCCC)c(=O)[nH]c1=O | 11.7% (inactive) |
| Cc1nc(C(F)(F)F)ccc1C(=O)N1CCC1(C)C(=O)NS(=O)(=O)c1ccccc1Cl (stereo unspecified) | 11.4% (inactive) |
| Fc1cccc(Cc2noc(CN3CCN(c4cnccn4)CC3)n2)c1 | 10.6% (inactive) |
| Cc1ccc([C@H]2N[C@]3(CCCN(Cc4ccccc4)C3=O)[C@H]3C(=O)N(Cc4ccccc4)C(=O)[C@@H]23)cc1 | 1.9% (inactive) |

| Structure (SMILES) | activation |
| --- | --- |
| Cn1c(=O)oc2cc(S(=O)(=O)N3CCC(C(=O)Nc4ccc(OC(F)(F)F)cc4)CC3)ccc21 | 29.6% (inactive) |
| C[C@H]([C@@H](O)[C@@H](O)[C@@H](C)C(C)(C)C)[C@H]1CC[C@H]2C3CC[C@H]4C[C@H](OS(=O)(=O)O)[C@@H](OS(=O)(=O)O)C[C@]4(C)[C@H]3CC[C@]12C (stereo partly specified) | 46.3% (active) |
| CSc1ncccc1C(=O)OCc1ccc(Br)cc1 | 17% (inactive) |
| COc1ccc(-c2ccc(C(=O)NC(C)C)c3occc23)c(C)c1 | 11% (inactive) |
| Cc1cc(C)cc(NC(=O)COC(=O)c2cc(C)oc2C)c1 | 9.08% (inactive) |
| CC(C)CC(=O)c1c[nH]c(C(=O)NCc2ccccc2)c1 | 0.92% (inactive) |
| Cc1ccc(NC(=O)CN(C)C(=O)c2ccc(Br)o2)cc1 | -2.97% (inactive) |
| O=C(NC12CC3CC(CC(C3)C1)C2)N1CCCC(CO)C1 (stereo unspecified) | 11.3% (inactive) |
| Cc1noc(NS(=O)(=O)c2ccc(NC(=O)c3oc4ccc(F)cc4c3C)cc2)c1C | 14.4% (inactive) |
| Cc1ccc(C(C)C)c(OCCSc2nc3ccccc3n2CC(=O)O)c1 | 1.93% (inactive) |
| COc1ccc(OC)c(S(=O)(=O)N2CCCC(C(=O)NCCc3ccccc3)C2)c1 (stereo unspecified) | -2.03% (inactive) |
| C[C@H](NC(=O)[C@@H]1CCCN1C(=O)[C@@H]1CCCN1C(=O)c1ccccc1)c1ccccc1 | 20.5% (inactive) |
| O=C(NC1CC2CCCC(C1)N2C(=O)N1CCCCC1)C1CCCCC1 (stereo unspecified) | 7.85% (inactive) |
| CC(=O)Nc1ccc(NC(=O)CSCc2cnn(-c3ccccc3)c2-n2cccc2)cc1 | 1.5% (inactive) |
| O=C1c2ccccc2C(=O)N1CCc1nn[nH]n1 | 16.6% (inactive) |
| O=S(=O)(NC1CCCCC1N1CCN(c2ccccc2F)CC1)c1ccccc1 (stereo unspecified) | 19.1% (inactive) |
| COc1ccc(O)c(C=Nc2cc(C)on2)c1 | 1.78% (inactive) |
| CCC(C(=O)NC1CCCC1)N(C(=O)Cn1nnc(-c2ccc(C)o2)n1)c1ccc(OC)c(OC)c1 (stereo unspecified) | -0.54% (inactive) |
| CCOC(=O)C1(Cc2ccc(O)cc2)NC(c2ccccc2F)C2C(=O)N(C)C(=O)C21 (stereo unspecified) | 24% (inactive) |

| Structure (SMILES) | activation |
| --- | --- |
| CCC(C)NC(=O)C1CCC(=O)N1Cc1ccc(C)cc1 (stereo unspecified) | 19.6% (inactive) |
| Nc1nc(O)c(CC(=O)O)s1 | 1.33% (inactive) |
| O=C(/C=N/O)Nc1ccccc1 | 6.67% (inactive) |
| CCOc1ccccc1-c1cc(C(=O)N/N=C(\C)c2cccnc2)c2ccccc2n1 | 15.1% (inactive) |
| COC(C[C@@H](O)C[C@@H](O)[C@H](C)OCc1ccccc1)OC | 17.1% (inactive) |
| Cc1ccc(NC(=O)NC(=O)N(C2CCCCC2)S(=O)(=O)c2ccccc2)cc1 | 15.3% (inactive) |
| C/C(=N\NC(=O)COc1ccc(C)cc1[N+](=O)[O-])c1ccc2c(c1)OCCO2 | 4.27% (inactive) |
| COC(=O)c1cccc(N(C(=O)CNC(=O)c2cccs2)C(C(=O)NCC2CCCO2)c2ccc(OC)c(OC)c2)c1 (stereo unspecified) | 6.05% (inactive) |
| NC1=NC2(CCCCC2)N(c2ccc(F)cc2F)C(N)=N1 | -9.48% (inactive) |
| CCOP(=O)(OCC)C(Cc1ccccc1)N=C(c1ccccc1)c1ccccc1 (stereo unspecified) | 19.7% (inactive) |
| Cc1ccc(C(=O)O)cc1N1C(=O)CCCC1=O | 17.6% (inactive) |
| COCCNC(=O)CSc1nc2c(n1-c1ccccc1)CCCC2 | 10.3% (inactive) |
| CSc1ccc(S(=O)(=O)NCC(=O)OCC(=O)NC2(C#N)CCCCC2)cc1[N+](=O)[O-] | -4.9% (inactive) |
| O=C(CN(c1ccccc1)S(=O)(=O)c1ccc(Cl)cc1)Nc1ccccc1C(=O)N1CCCC1 | 8.26% (inactive) |
| O[C@H]1C[C@H](c2ccc(Cl)cc2)N(Cc2cccs2)C[C@@H]1n1cc(C2CC2)nn1 | 47.2% (active) |
| NC(=O)C1CCN(Cc2nc3c(Br)cc(Br)cc3c(=O)[nH]2)CC1 | 8.89% (inactive) |
| O=C(Nc1cccnc1)c1cc2cc(Br)ccc2oc1=O | -7.52% (inactive) |
| O=C(Cn1cc(C(F)(F)F)ccc1=O)N/N=C/c1ccc(Cl)cc1Cl | 3.42% (inactive) |
